Data reported in the supplement of paper PMC6992640.
± gives the standard deviation of the averaged measurements.

What was measured:
Test in all cases: cell viability (% of vehicle); higher = less cytotoxic
Conditions in all cases: 10 µM; 72 h
HCI01 = test system: HCI01 (cells of a triple-negative basal-like breast cancer xenograft)
HCI03 = test system: HCI03 (cells of an ER-positive luminal breast cancer xenograft)
HCI09 = test system: HCI09 (cells of a triple-negative luminal androgen receptor type breast cancer xenograft)
HCI11 = test system: HCI11 (cells of an ER-positive luminal breast cancer xenograft)
HCI13 = test system: HCI13 (cells of an ER-positive luminal breast cancer xenograft)
HCI16 = test system: HCI16 (cells of a triple-negative basal-like breast cancer xenograft)
UCD52 = test system: UCD52 (cells of a triple-negative basal-like breast cancer xenograft)
WHIM2 = test system: WHIM2 (cells of a triple-negative basal-like breast cancer xenograft)
WHIM30 = test system: WHIM30 (cells of a triple-negative basal-like breast cancer xenograft)
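Further: PDX cells carrying CMV promoter-driven luciferase, viability read as total photon flux per second by IVIS imaging following D-luciferin, vehicle control 0.1% DMSO.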

Row | SMILES | cell viability (HCI01) | cell viability (HCI03) | cell viability (HCI09) | cell viability (HCI11) | cell viability (HCI13) | cell viability (HCI16) | cell viability (UCD52) | cell viability (WHIM2) | cell viability (WHIM30)
1 | COc1ccc(C=Cc2cc(OC)c(OC)c(OC)c2)cc1OP(=O)([O-])[O-].[Na+].[Na+] [Fosbretabulin (Combretastatin A4 Phosphate (CA4P)) Disodium] | 185 ± 47 | 115 | 110 ± 35 | 115 | 41.7 ± 5.6 | 132 | 86 ± 16 | 111 ± 12 | 104 ± 5.7
2 | Cc1nccn1CC1CCc2c(c3ccccc3n2C)C1=O.Cl (stereo not given) [Ondansetron HCl] | 126 ± 18 | 123 | 93.6 ± 9.8 | 111 | 96.7 ± 2.7 | 104 | 80.3 ± 1 | 83.9 ± 22 | 128 ± 9.2
3 | CCCS(=O)c1ccc2nc(NC(=O)OC)[nH]c2c1 (stereo not given) [Albendazole Oxide] | 115 ± 11 | 144 | 110 ± 35 | 105 | 68.2 ± 9.5 | 106 | 103 ± 11 | 112 ± 34 | 141.6 ± 1.2
4 | Nc1nc(Cl)nc2c1ncn2C1CC(O)C(CO)O1 (stereo not given) [Cladribine] | 95.8 ± 7.4 | 118 | 94.6 ± 26 | 104 | 128 ± 34 | 58.3 | 110 ± 15 | 106 ± 34 | 78.8 ± 8.9
5 | CCOc1nc2cccc(C(=O)O)c2n1Cc1ccc(-c2ccccc2-c2nn[nH]n2)cc1 [Candesartan] | 98 ± 5.4 | 122 | 93.6 ± 2.2 | 101 | 127.9 ± 1.2 | 109 | 82.15 ± 0.28 | 85.9 ± 7.9 | 112 ± 23
6 | NC(CC(=O)N1CCn2c(nnc2C(F)(F)F)C1)Cc1cc(F)c(F)cc1F.O.O=P(=O)OO.[HH] (stereo not given) [Sitagliptin phosphate monohydrate] | 134 ± 15 | 154 | 94.1 ± 15 | 131 | 135 ± 37 | 135 | 120 ± 3.7 | 115.8 ± 0.55 | 144 ± 14
7 | Nc1[nH]c(=O)ncc1F [Flucytosine] | 106 ± 1.6 | 137 | 94.7 ± 12 | 93.1 | 135 ± 4.5 | 94.7 | 81.4 ± 1.5 | 93.72 ± 0.49 | 82.1 ± 1.3
8 | CCCCC1C(=O)N(c2ccccc2)N(c2ccccc2)C1=O [Phenylbutazone] | 89.4 ± 24 | 129 | 86.7 ± 11 | 97.2 | 127.3 ± 0.28 | 120 | 88.9 ± 1.4 | 89 ± 23 | 119 ± 3.8
9 | COc1nc(N)nc2c1ncn2C1OC(CO)C(O)C1O (stereo not given) [Nelarabine] | 127 ± 20 | 117 | 113 ± 0.87 | 95.9 | 86.3 ± 5.3 | 98.4 | 111 ± 21 | 96.7 ± 21 | 115 ± 17
10 | CCC(C)C(=O)OC1CCC=C2C=CC(C)C(CCC3CC(O)CC(=O)O3)C21 (stereo not given) [Mevastatin] | 129 ± 20 | 119 | 87.8 ± 22 | 120 | 92.7 ± 24 | 132 | 54.2 ± 10 | 86.8 ± 15 | 136 ± 4.6
11 | Cl.NC(N)=NC(=O)Cc1c(Cl)cccc1Cl [Guanfacine hydrochloride] | 117 ± 15 | 97.6 | 82.1 ± 9.4 | 86.2 | 107 ± 6.5 | 94.4 | 93.2 ± 6 | 102 ± 9.9 | 132 ± 19
12 | CCNC1(C(N)=O)CCN(c2ncnc3c2nc(-c2ccccc2Cl)n3-c2ccc(Cl)cc2)CC1.Cl | 83 ± 14 | 86 | 39.3 ± 16 | 75 | 81 ± 13 | 92.1 | 63.4 ± 1.6 | 89.6 ± 5.2 | 109 ± 9.3
13 | CN1CCc2nc(C(=O)NC3CC(C(=O)N(C)C)CCC3NC(=O)C(=O)Nc3ccc(Cl)cn3)sc2C1.Cc1ccc(S(=O)(=O)O)cc1.O (stereo not given) [Edoxaban tosylate monohydrate] | 102 ± 2.5 | 92.1 | 87.2 ± 11 | 91.2 | 109 ± 8.7 | 81.1 | 88.8 ± 16 | 96.4 ± 8.8 | 120 ± 4.4
14 | O=C(O)CCc1nc(-c2ccccc2)c(-c2ccccc2)o1 [Oxaprozin] | 121 ± 25 | 102 | 89.1 ± 2.8 | 106 | 108 ± 1.6 | 122 | 99.29 ± 0.38 | 101 ± 11 | 151 ± 17
15 | COc1ccc2c(c1OC)C(=O)OC2C1c2c(cc3c(c2OC)OCO3)CCN1C.Cl (stereo not given) [Noscapine HCl] | 127 ± 6.7 | 114 | 127 ± 49 | 117 | 101 ± 6.3 | 117 | 93.7 ± 5 | 111 ± 18 | 139.5 ± 0.58
16 | O=C(O)Cc1ccccc1Nc1c(Cl)cccc1Cl [Diclofenac] | 92.9 ± 26 | 123 | 84.8 ± 15 | 96.8 | 114 ± 31 | 127 | 90.6 ± 16 | 87.4 ± 0.94 | 92.1 ± 4.7
17 | COC(=O)NC(C(=O)NC(Cc1ccccc1)C(O)CN(Cc1ccc(-c2ccccn2)cc1)NC(=O)C(NC(=O)OC)C(C)(C)C)C(C)(C)C.O=S(=O)(O)O (stereo not given) | 134 ± 8.2 | 135 | 74.8 ± 2.8 | 140 | 100 ± 5.6 | 138 | 113 ± 14 | 90 ± 6.2 | 148 ± 31
18 | COc1cc(OC)c(C=CS(=O)(=O)Cc2ccc(OC)c(NCC(=O)[O-])c2)c(OC)c1.[Na+] | 126.6 ± 0.39 | 111 | 112 ± 11 | 99.6 | 40.1 ± 4.7 | 115 | 117 ± 20 | 73.9 ± 14 | 112 ± 16
19 | Cc1ccccc1C(OCCN(C)C)c1ccccc1.O=C(O)CC(O)(CC(=O)O)C(=O)O (stereo not given) [Orphenadrine Citrate] | 145 ± 33 | 130 | 104 ± 1.3 | 90.9 | 108 ± 15 | 138 | 68.3 ± 6.3 | 83.3 ± 17 | 100 ± 7.5
20 | CN(Cc1cnc2nc(N)nc(N)c2n1)c1ccc(C(=O)NC(CCC(=O)O)C(=O)O)cc1 (stereo not given) [Methotrexate] | 101 ± 8.6 | 115 | 91.1 ± 13 | 113 | 104 ± 7.5 | 93.4 | 89.1 ± 8.7 | 101 ± 2.1 | 94.9 ± 13
